Bioassay records deposited in PubChem BioAssay by National Center for Advancing Translational Sciences (NCATS).
Rows were chosen to be rich in hits. Some 10% of all compounds tested hit in one or more screens of this group.
JMJD2A Tudor inh: blocks the human JMJD2A Tudor domain. AlphaScreen JMJD2A-Tudor / H3K4me3 peptide binding. Potency, µM (doses to about 114 µM), most hits filed as inhibitors. hit rate 4.4% among 390,000. O75164; further: nearly all actives have a fitted effect of over 50% in size
GLS inhibitor: inhibitors of human glutaminase (GLS) | O94925 | GLS enzymatic activity, qHTS titration | Potency, µM (highest dose often 45.5 µM), most hits filed as inhibitors | hit rate 0.21% among 410,000 | AID 624170
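Glutamate formation by hKGA was monitored fluorometrically using coupled glutamate oxidase, HRP and Amplex Red. Substrate was added as 1 mM L-glutamine solution; incubation was 30 min at RT after an initial read.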
G9a inh: inhibitors of human histone lysine methyltransferase G9a. Q96KQ7. G9a H3K9 monomethylation, AlphaScreen, 2 h. Potency, µM (highest dose often 102 µM), most hits filed as inhibitors. hit rate 8.8% among 350,000. AID 504332; further: nearly all actives have a fitted effect of over 75% in size
Target sequence (Q96KQ7 913-1193 limits assumed): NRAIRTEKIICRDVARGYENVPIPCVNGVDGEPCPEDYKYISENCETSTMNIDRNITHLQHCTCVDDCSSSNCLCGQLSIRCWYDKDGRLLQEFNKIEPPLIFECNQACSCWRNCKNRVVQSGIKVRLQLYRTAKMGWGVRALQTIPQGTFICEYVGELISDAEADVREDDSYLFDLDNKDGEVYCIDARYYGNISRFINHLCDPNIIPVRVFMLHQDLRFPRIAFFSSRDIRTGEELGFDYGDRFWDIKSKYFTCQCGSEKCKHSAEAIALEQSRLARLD
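Compounds were preincubated with 20 nM G9a for 15 min, after which biotinylated H3K9 peptide (500 nM) and SAM (20 uM) started a 2 h room-temperature reaction. Monomethylated product was quantified by antibody-based AlphaScreen chemiluminescence.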
BAZ2B inh: blocks human BAZ2B; AlphaScreen BAZ2B-H3K14Ac peptide displacement; Potency, µM (series often up to 114 µM), hits mostly inhibitors; hit rate 4.4% among 360,000; AID 504333; further: nearly all actives have a fitted effect of over 60% in size
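AlphaScreen luminescence quantifies BAZ2B engagement of H3K14Ac peptide; the protein and biotinylated peptide are both at 50 nM final, buffer PBS pH 7.4 with 0.01% Tween-20, all steps at room temperature.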
HP1b binding inh: blocks HP1-beta chromodomain binding to methylated histone tails; AlphaScreen HP1-beta / biotin-H3K9me3 peptide binding; Potency, µM (top dose mostly 114 µM), actives largely listed as inhibitors; hit rate 0.56% among 390,000; AID 540317; further: nearly all actives have a fitted effect of over 70% in size
Target sequence (P83916 whole entry, looked up): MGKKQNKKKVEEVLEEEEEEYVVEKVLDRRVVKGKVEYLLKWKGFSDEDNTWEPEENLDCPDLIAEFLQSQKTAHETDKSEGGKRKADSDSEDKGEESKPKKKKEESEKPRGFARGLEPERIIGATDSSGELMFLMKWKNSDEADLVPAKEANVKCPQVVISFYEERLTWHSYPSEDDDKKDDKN
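HP1-beta protein (50 nM final) preincubated 30 min at room temperature with biotinylated H3(1-18)K9me3 peptide (50 nM) in PBS pH 7.4, 0.01% Tween-20, then compound added for 30 min. AlphaScreen streptavidin donor/nickel chelate acceptor beads (10 ug/mL final), 30 min dark, luminescence read.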
Of the large screens only hits and unclear results are named; the others gave an inactive call; ! = not confirmed by another sample. The call rests on the fitted dose curve; in most records, active means well fitted curve in the direction sought with a large enough effect; inconclusive means small, poorly fitted or top-dose-only effect, or another doubt; inactive means no such curve, though single readings can be large; an effect the other way counts as inactive or inconclusive.

c1csc(-c2nc3ccccc3[nH]2)c1	G9a inh inconclusive
CC(=O)c1ccc(NC(=O)c2ccccc2Sc2ncnc3sc(C)c(C)c23)cc1	G9a inh 32µM
O=C(NCCC1=CCCCC1)c1cc(S(=O)(=O)N2CCOCC2)ccc1Cl	none
CCCCCC(CC(=O)NO)C(=O)NC(C(=O)N1CCCC1CO)C(C)C (stereo unspecified)	G9a inh inconclusive
O=C(CSc1nnc(-c2cccs2)o1)NCC1CN(Cc2ccccc2)CCO1 (stereo unspecified)	G9a inh 3.5µM, BAZ2B inh 56µM
COCCn1c(N)c(N(Cc2ccccc2)C(=O)CN2C(=O)NC(C)(c3ccccc3)C2=O)c(=O)[nH]c1=O (stereo unspecified)	none
C(=N\c1ncnc2sccc12)/NOCc1ccccc1	none
COc1ccc(CCNCC(O)COc2ccc(OC)cc2C(C)(C)C)cc1 (stereo unspecified)	JMJD2A Tudor inh 3.5µM, G9a inh 45µM, BAZ2B inh 71µM, HP1b binding inh inconclusive
O=C1NC2c3ccccc3CC2O1 (stereo unspecified)	none
COc1ccc(C(=O)OCC(=O)c2ccc(S(=O)(=O)N3CCCCC3)cc2)c(OC)c1	G9a inh inconclusive
O=C(CCC(=O)N1CCOCC1)NCCc1ccc(F)cc1	JMJD2A Tudor inh inconclusive
O=C1ON=C(c2ccccc2)/C1=C/c1ccccc1	G9a inh 45µM
O=[N+]([O-])c1ccc(N2CCN(Cc3ccc([N+](=O)[O-])o3)CC2)cc1	JMJD2A Tudor inh 20µM, G9a inh inconclusive, BAZ2B inh 32µM, HP1b binding inh inconclusive
O=[N+]([O-])c1ccc(CN2CCN(c3ccccc3Cl)CC2)o1	JMJD2A Tudor inh 22µM, G9a inh 28µM, BAZ2B inh 50µM, HP1b binding inh inconclusive
O=c1c2c3c(sc2nc(NCCO)n1CCc1ccccc1)CCCCC3	JMJD2A Tudor inh inconclusive, G9a inh 56.2µM, BAZ2B inh inconclusive, HP1b binding inh inconclusive
CCOC(=O)C1CCCN(CC(=O)N2CCCc3c2c(=O)oc2ccc(OCc4ccccc4)cc32)C1 (stereo unspecified)	JMJD2A Tudor inh 39.8µM, G9a inh 22.4µM
CCn1c(=O)c([N+](=O)[O-])c(N2CCSCC2)c2ccccc21	BAZ2B inh inconclusive (no result: G9a inh)
Cc1ccc(NC2CCCN(C(=O)c3cccs3)C2)cc1C (stereo unspecified)	G9a inh 35µM
CCCOc1ccccc1OCC(=O)Nc1cccc(S(=O)(=O)NC2=NCCC2)c1	none
Cc1oc(-c2ccc(Cl)cc2)cc1C(=O)/C(C#N)=C/Nc1cccc(OC(F)(F)F)c1	G9a inh 50µM
COC(=O)c1ccc(C)c(NC(=O)CCSc2ccc(C)cc2)c1	none
COc1ccc(N=C2NC(=O)S/C2=C\c2ccc(N(C)C)cc2)cc1	none
CCOCCCNC(=S)Nc1ccc(S(N)(=O)=O)cc1	G9a inh 28µM
Cc1ccc(C2=NN(Cc3nnc(-c4ccccc4)o3)C(=O)SC2)cc1	none
Cc1ccc(S(=O)(=O)CCC(=O)Nc2sccc2C#N)cc1	G9a inh 25µM
COC(=O)c1ccc(SC2CCCCC2)c([N+](=O)[O-])c1	JMJD2A Tudor inh inconclusive, G9a inh 16µM, BAZ2B inh inconclusive
CN(Cc1cn(C)nc1-c1cccc(Cl)c1)Cc1nccn1C	BAZ2B inh inconclusive
Nc1c(/C=C2/C=CC(=O)C(O)=C2)c(=O)nc2sc(CC(=O)N3CCCCC3)nn12	JMJD2A Tudor inh inconclusive, G9a inh 10µM, BAZ2B inh 10µM
COc1ccccc1NS(=O)(=O)c1cc(NC(=O)Nc2cccc(C)c2)ccc1N1CCCCC1	G9a inh 25.1µM, HP1b binding inh inconclusive
CCOc1ccc(NC(=S)c2ccncc2)cc1	G9a inh inconclusive, BAZ2B inh inconclusive
NC(=O)[C@H]1CC2(CC(c3cccc(NC(=O)[C@H]4CCC(=O)N4)c3)=NO2)CN1C(=O)CC(c1ccccc1)c1ccccc1 (stereo partly specified)	none
CCC(=O)Nc1nnc(S(=O)(=O)N2CCCCCC2)s1	JMJD2A Tudor inh 11.2µM!, G9a inh 10µM!, BAZ2B inh 7.08µM!, HP1b binding inh inconclusive
O=[N+]([O-])c1cc(S(=O)(=O)N2CCOCC2)ccc1N1CCNCC1	G9a inh 50µM
CN(C)CCNc1nc2sc3c(c2c(=O)n1-c1ccccc1)CCCCC3	none
COc1ccc(N(CC(=O)Nc2ccccc2C(=O)O)S(=O)(=O)c2ccc(C)c([N+](=O)[O-])c2)cc1	G9a inh 40µM, BAZ2B inh inconclusive
COc1ccc(-c2cc(C(C)=O)c(C)n2CCC(=O)NCc2ccccc2OC)cc1	BAZ2B inh inconclusive
Cc1nn(C2CCS(=O)(=O)C2)c(C)c1C=O (stereo unspecified)	JMJD2A Tudor inh 13µM, GLS inhibitor inconclusive
O=S(=O)(NC1CCN(S(=O)(=O)c2c(F)cccc2F)C1)c1ccc2c(c1)OCCO2 (stereo unspecified)	none
COc1ccc(N2CCn3c2nc2c3c(=O)n(CCc3ccccc3)c(=O)n2C)c(OC)c1	G9a inh inconclusive (no result: JMJD2A Tudor inh, GLS inhibitor, HP1b binding inh)
COCCNC(=S)N/N=C(\C)c1ccccc1OC	none
O=S(=O)(Nc1nc2ccccc2nc1Cl)c1ccccc1	G9a inh 39.8µM
COc1ccccc1C1=Nn2c(nnc2-c2ccccc2OC)SC1	none (no result: GLS inhibitor, G9a inh, BAZ2B inh, HP1b binding inh)
CCCCN(CCCC)S(=O)(=O)c1ccc(C(=O)Nc2nnc(COC)o2)cc1	BAZ2B inh inconclusive
CC(C)NC(=O)C(Sc1ccccc1)c1ccccc1 (stereo unspecified)	none
CCc1ccc(NC(=O)CSc2nc(N)c(NC(=O)c3ccc(F)c(F)c3)c(=O)[nH]2)cc1	none (no result: G9a inh)
C=CCc1ccc(OCC(O)CN2CCN(c3ccccc3)CC2)c(OC)c1 (stereo unspecified)	JMJD2A Tudor inh inconclusive, G9a inh 45µM, BAZ2B inh inconclusive
Cc1ccc(S(=O)(=O)N2CCOCC2)cc1NC(=O)CNCC1CCCCC1	JMJD2A Tudor inh 4µM, G9a inh 10µM (no result: BAZ2B inh)
CN(C(=O)CSc1nnc(COc2ccccc2)o1)c1ccccc1	BAZ2B inh 79µM
Cc1ccc(CC(=O)NCCc2ccc(S(N)(=O)=O)cc2)cc1	none
COC(=O)c1cc(CC(=O)c2ccc(O)cc2O)c(C)o1	BAZ2B inh inconclusive
Cc1ccc2c(c1)c1c3n2CCCNC3CCC1 (stereo unspecified)	BAZ2B inh inconclusive
